The source of these data is PubChem BioAssay (Tox21).

Results filed as inconclusive are left out. A number with no mark means an inactive call. Calls of active or inactive are those of the source. Calls come from the whole dose curve; as a rule, active = well fitted cell-killing curve with a large enough effect in the repeat runs; inconclusive = weak or mixed curves, or effect the other way; inactive = flat fitted curve, though single readings scatter.
% is set by controls: 0 for no effect and ±100 for the full control effect.

This test can be described thus: qHTS assay to identify small molecule antagonists of the constitutive androstane receptor (CAR) signaling pathway - cell viability counter screen (AID 1224837). Note: nearly all actives have a fitted effect of over 45% in size. The note with it: HepG2-CYP2B6-hCAR viability, CellTiter-Fluor, 23 h, co-treated with 50 nM CITCO; series mostly up to 92.4 µM. The text has this: National Center for Advancing Translational Sciences [NCATS]
NIH Chemical Genomics Center [NCGC]
U.S. Environmental Protection Agency [EPA]
National Institutes of Environmental Health Sciences [NIEHS]
National Toxicology Program [NTP]
U.S. Food and Drug Administration [FDA]
The constitutive androstane receptor (CAR) is a nuclear receptor which regulates multiple drug metabolizing enzymes (DMEs) and transporters. Activating CAR will generally increase the transcription and subsequent translation of CYP2B6 and CYP3A4. These two DMEs represent about 50% of the drug metabolizing potential in the body. When CAR is deactivated, the metabolizing potential in the body will decrease, subsequently increasing the toxicity in the body or lowering the therapeutic potential of a pro-drug. Recently, there have also been studies performed indicating CARs role in energy metabolism and cancer therapy. Therefore, inhibiting CARs activity could have a potential effect on diabetes and cancer. Identifying environmental toxins and compounds which modulate CAR, through the use of the Tox21 10K compound collection, will be an important step in determining the toxicity and potential therapeutic effects these factors will have on the human body. To differentiate true CAR antagonists from cytotoxic substances, the assay is multiplexed with a cell viability assay.
Tox21 Assay Protocol Summary:
A double-stable (hCAR and CYP2B6-2.2kb) transfected cell line, derived from human hepatoma (HepG2) cells, was utilized for the duration of the quantitative high-throughput screens. The HepG2-CYP2B6-hCAR cells were dispensed at 2500 cells/4 uL/well in 1536-well white solid bottom plates using a Multidrop Combi. After the assay plates were incubated at 37 C/5% CO2 for 4 hrs, 23 nL of compounds at 15 concentrations (from 5-48 columns) or positive control (from 1 to 4 columns) were transferred to the assay plates using a Pintool station. One uL of CITCO (final concentration = 50 nM) was added, using a Flying Reagent Dispenser, inside each well. After a 23 hr incubation period at 37 C/5% CO2, 1 uL of CellTiter-Fluor reagent was added into each well of the assay plates using a Flying Reagent Dispenser. The fluorescence intensity in the plates was then measured using a ViewLux plate reader.
(qHTS replaces the single test concentration by a dilution series.)
`O=C(O)c1cc(C(=O)O)cc(C(=O)O)c1`: the result was inactive. For `COc1cc(-c2ccc(=O)[nH]n2)ccc1OC(F)F`, the outcome was inactive. In the case of `CNCCO`, the result was inactive. As for `CCCn1cc[n+](C)c1C`, the outcome was inactive. For `CCCCOC(=O)CCC(C)=O`, the outcome was inactive. Take `C=CN1CCCCCC1=O`: the outcome was inactive. On to `O=C(O)CCSCCC(=O)O`, for which the outcome was inactive. On to `CCCCCCCCCCOc1cc2c(=O)c(C(=O)OCC)c[nH]c2cc1OCC`, for which the activity change, negative = cytotoxicity was 5.07% [at 8.39 µM]. For the compound `CC(C)(C#N)Nc1nc(Cl)nc(NC2CC2)n1`, the result was inactive. For the compound `CCCCS(=O)(=O)N[C@@H](Cc1ccc(OCCCCC2CCNCC2)cc1)C(=O)O`, the outcome was inactive. For the compound `C=C[Si](OC(C)=O)(OC(C)=O)OC(C)=O`, the outcome was inactive. With `CC(N)C12CC3CC(CC(C3)C1)C2` (stereo not given), the outcome was inactive. `CCN[C@H]1C[C@H](C)S(=O)(=O)c2sc(S(N)(=O)=O)cc21`: the outcome was inactive.

On to `C1CCC2=NCCCN2CC1`, for which the outcome was inactive. Consider `Cc1ccnc(NS(=O)(=O)c2ccc(N)cc2)n1`, for which the result was inactive. With `CCCCOCCOC(=O)COc1cc(Cl)c(Cl)cc1Cl`, the result was inactive. Regarding `CCCCCCCC1CCCC1=O` (stereo not given), the result was inactive. The same measure, in the same setting: for `NC(=O)Cc1cccc2ccccc12` the value was “inactive”; for `CC1=NS(=O)(=O)c2cc(Cl)ccc2N1`, “inactive”. Regarding `CC(C)COC(=O)c1ccc(N)cc1`, the result was inactive. For the compound `CCCCCCCCCCCCCCC(=O)O`, the outcome was inactive. In the case of `C[C@H]1[C@H](NC(=O)/C(=N/OC(C)(C)C(=O)O)c2csc(N)n2)C(=O)N1S(=O)(=O)O` (stereo in doubt), the outcome was inactive. The same measure, in the same setting: the value for `CC(C)c1ccc2ncccc2c1` was “inactive”; that for `CCCCCCCCCCCCSC` was “inactive”. Consider `COc1ccc2cc1Oc1cc3c(cc1OC)CC[N+](C)(C)[C@H]3Cc1ccc(cc1)Oc1c(OC)c(OC)cc3c1[C@@H](C2)[N+](C)(C)CC3`, for which the result was inactive. On to `NC(=O)N[C@@H](CCC(=O)O)C(=O)O`, for which the outcome was inactive. With `CCCC(=O)O[C@]1(C(=O)CC)CC[C@H]2[C@@H]3CCC4=CC(=O)CC[C@]4(C)[C@H]3[C@@H](O)C[C@@]21C`, the outcome was inactive. As to `COCCOCC(OC)OC`, the outcome was inactive.

For `CN1CC(=O)N/C1=N/C(=O)Nc1cccc(Cl)c1`, the result was inactive. As to `CCCCCCC#CC(=O)OC`, the outcome was inactive. As for `CCCCN1C=CN(C)C1`, the activity change, negative = cytotoxicity is -1.55% [at 19 µM].

As for `O=C(CO)[C@@H](O)[C@H](O)[C@@H](O)CO`, the result was inactive. For the compound `CO[C@@]1(NC(=O)C(C(=O)O)c2ccc(O)cc2)C(=O)N2C(C(=O)O)=C(CSc3nnnn3C)CO[C@@H]21` (stereo not given in full), the outcome was inactive. Still for that read-out and setting: for `Cc1ccc(C(=O)c2ccc(CC(=O)O)n2C)cc1` the value was “inactive”; for `CCC(C)(CN(C)C)OC(=O)c1ccccc1` (stereo not given), “inactive”. With `c1ccc2sc(SN3CCOCC3)nc2c1`, the result was inactive. Regarding `CC(C)(C)C(=O)Oc1ccc(S(=O)(=O)Nc2ccccc2C(=O)NCC(=O)O)cc1`, the result was inactive. Consider `O=C(O)c1cn(C2CC2)c2cc(N3CCNCC3)c(F)cc2c1=O`, for which the result was inactive. As to `CCOC(=O)CCC(=O)OCC`, the result was inactive. Take `CCCC(C)C(=O)OCC` (stereo not given): the outcome was inactive.
